# From ChEMBL document CHEMBL3433997, “St. Jude Leishmania screening dataset” (2016)
# Tests used:
# Assay type in all cases: functional
# [1] = target: Solute carrier family 2, facilitated glucose transporter member 1 (Homo sapiens) (UniProt P11166); experiment: ST_JUDE_LEISH: Cytotoxicity at 2uM final concentration against transgenic Leishmania Mexicana promastigotes LmGLUT1 that are glucose transport deficient and complemented with the human glucose transporter GLUT1. Activity is measured by DNA content using SYBR green in vitro
# Solute carrier family 2, facilitated glucose transporter member 1 (Homo sapiens), sequence (P11166 whole entry): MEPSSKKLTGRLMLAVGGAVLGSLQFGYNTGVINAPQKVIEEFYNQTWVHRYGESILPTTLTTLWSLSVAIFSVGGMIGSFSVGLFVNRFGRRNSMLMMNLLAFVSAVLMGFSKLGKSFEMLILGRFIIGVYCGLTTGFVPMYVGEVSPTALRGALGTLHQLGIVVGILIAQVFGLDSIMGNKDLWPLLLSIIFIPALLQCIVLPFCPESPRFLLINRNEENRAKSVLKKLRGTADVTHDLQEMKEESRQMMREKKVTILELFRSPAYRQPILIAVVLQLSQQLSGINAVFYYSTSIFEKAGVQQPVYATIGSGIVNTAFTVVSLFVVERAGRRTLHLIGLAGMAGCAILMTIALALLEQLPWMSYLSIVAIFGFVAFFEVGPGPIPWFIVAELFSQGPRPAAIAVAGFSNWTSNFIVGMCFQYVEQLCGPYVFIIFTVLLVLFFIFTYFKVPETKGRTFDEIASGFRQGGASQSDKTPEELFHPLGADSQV
# [2] = target: Hexose transporter 1 (Plasmodium falciparum) (UniProt O97467); experiment: ST_JUDE_LEISH: Cytotoxicity at 2uM final concentration against transgenic Leishmania Mexicana promastigotes LmPfHT that are glucose transport deficient and complemented with the Plasmodium falciparum hexose transporter. Activity is measured by DNA content using SYBR green in vitro
# [3] = target: Glucose transporter (Leishmania mexicana) (UniProt O61059); experiment: ST_JUDE_LEISH: Cytotoxicity at 2uM final concentration against transgenic Leishmania Mexicana promastigotes LmGT2 that are glucose transport deficient and complemented with the L. Mexicana glucose transporter 2. Activity is measured by DNA content using SYBR green in vitro
Compound,inhibition [1] [%],inhibition [2] [%],inhibition [3] [%]
O=S(=O)(NCCN1CCCC1)c1ccc(-c2cccc(CNCc3ccsc3)c2)s1,5.4,2.42,-1.72
CCCCNCc1cc(Cl)c2ccccc2c1O,7.17,7.57,6.58
O=C(NCC(NCCCNc1cc(=O)c2ccccc2[nH]1)c1cc(Br)cc(Br)c1)C1=CCCC1 (centres undefined),3.18,4.82,5.79
O=C(Cn1cc(C(F)(F)F)cc(Cl)c1=O)N1CCN(S(=O)(=O)c2ccc(Cl)cc2)CC1,2.2,1.76,-0.25
Cn1c2ccccc2c2c3ccccc3c(CNC(CO)(CO)CO)cc21,13.8,12.7,6.67
CN(C(=O)c1ccccc1)C1c2cc(C#N)ccc2OC(C)(C)C1O (centres undefined),0.42,0.76,0.38
C=CCc1cc(Br)ccc1OCCCOc1c(N)nc(N)nc1N,6.42,7.13,3.62
N#Cc1cc([N+](=O)[O-])ccc1-n1nc(C(N)=O)n(Cc2cccc(F)c2)c1=S,11.3,8.94,5.66
O=S(=O)(c1c(Cl)cc(Cl)cc1Cl)N1CCCCC(c2ccc(C(F)(F)F)cc2)=N1,5.69,8.89,6.28
COc1ccc(-c2ccc(NC(=O)c3ccc(Cl)cc3)cc2)cc1CN(C)CCN(C)C,9.47,4.95,2.75
Cc1nc(-c2ccc(-c3ccc(C(=O)Nc4ccc(C(C)C)c(OCCN(C)C)c4)cc3)c(C)c2)no1,4.64,2.76,2.51
O=C(NC1CCN(Cc2ccc(F)cc2)CC1)c1ccc(-c2cccc(C(F)(F)F)c2)s1,9.61,9.88,1.44
O=C(NC1CCN(c2ccnc3cc(Cl)ccc23)C1)c1ccc(C(F)(F)F)cc1 (centres undefined),3.93,3.66,0.57
